We go through 5 molecules from PubChem BioAssay (NCATS).

The target of test [1] is Estrogen receptor (Homo sapiens) (UniProt P03372). The experiment in a line: qHTS assay for small molecule agonists of estrogen receptor alpha signaling (AID 588514).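 Note: 0% = vehicle only and 100% = reference agonist; nearly all actives have a fitted effect of over 70% in size.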 The procedure, abridged:
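ER-alpha-UAS-bla GripTite HEK 293 cells in medium with 2% charcoal/dextran-treated FBS were treated with compound titrations at 37 C for 18 hrs; beta-lactamase reporter read by CCF4 fluorescence after 2 hrs at RT.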
(Quantitative high-throughput screening tests each substance at several concentrations.)

Test [2] addresses Glucocorticoid receptor (Homo sapiens) (UniProt P04150). In words: qHTS assay for small molecule antagonists of glucocorticoid receptor signaling (AID 588533; active = well fitted inhibition curve with a large enough effect in the signal ratio, with a control signal flat, not every such curve was filed as active; the % refers to the signal ratio;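 note: cells stimulated with 2 nM dexamethasone as agonist; % is set by controls: 0 for no effect and ±100 for the full control effect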). The procedure, abridged:
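Antagonist-mode qHTS: compound titrations added to GRE-bla HeLa cells, then dexamethasone 2 nM final; 18 h, 37 C. CCF4 FRET fluorescence normalized to dexamethasone and DMSO; IC50 from Hill fit.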

Test [3] addresses Peroxisome proliferator-activated receptor delta (Homo sapiens) (UniProt Q03181). The experiment in a line: qHTS assay for small molecule agonists of peroxisome proliferator-activated receptor delta signaling (AID 588534).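 Note: 0% = DMSO basal wells and 100% = positive control agonist at 10 µM.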 The method, boiled down: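 Cell-based beta-lactamase reporter assay run in agonist mode: cells seeded and incubated 5 hrs at 37 C, compounds added and incubated 18 hrs at 37 C. CCF4 dye fluorescence read after 2 hrs at RT; EC50 and efficacy from Hill fits.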

The nature of test [4]: qHTS assay for small molecule antagonists of peroxisome proliferator-activated receptor delta signaling (AID 588535; active = well fitted inhibition curve with a large enough effect in the signal ratio, with a control signal flat, not every such curve was filed as active; the % refers to the signal ratio;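 for max response: cells co-treated with a PPAR-delta agonist as stimulator during compound exposure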). Conditions: HEK293T PPARd-UAS-bla, beta-lactamase FRET ratio, 18 h; 460 nm channel. The procedure, abridged: (§1)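 GeneBLAzer PPAR-delta-UAS-bla HEK293T cells in medium with 2% charcoal/dextran FBS were preincubated 5 hrs at 37 C, then given compounds, incubated 18 hrs at 37 C, and read by CCF4 beta-lactamase fluorescence; IC50 from Hill fits.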

The target of test [5] is Peroxisome proliferator-activated receptor delta (Homo sapiens) (UniProt Q03181). The test is described as above. The procedure, abridged:
as §1

The target in test [6] is Vitamin D3 receptor (Homo sapiens) (UniProt P11473). In words: qHTS assay for small molecule antagonists of vitamin D receptor signaling (AID 588541).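 Note: receptor activated by calcitriol during compound treatment; series mostly up to about 77 µM; % is set by controls: 0 for no effect and ±100 for the full control effect.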 The method, boiled down: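 VDR-UAS-bla HEK293T cells (2000/well, 2% charcoal-stripped FBS) were treated with titrated compounds plus 1-alpha,25-dihydroxyvitamin D3 (50 nM or 3 nM final) for 16 h at 37 C. CCF4 beta-lactamase fluorescence was read; Hill fits gave IC50.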

Test [7] deals with Retinoic acid receptor RXR-alpha (Homo sapiens) (UniProt P19793). The experiment in a line: qHTS assay for small molecule agonists of retinoid X receptor alpha signaling (AID 588544).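 Note: 0% = DMSO basal wells and 100% = reference agonist.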
Test [8] deals with Thyroid hormone receptor beta (Homo sapiens) (UniProt P10828). In words: qHTS assay for small molecule agonists of thyroid hormone receptor beta signaling (AID 588545). The method, boiled down:
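Agonist activity was read as beta-lactamase CCF4 fluorescence (405 ex, 460/530 em), scaled between DMSO (0%) and 10 nM T3 (100%), then Hill-fitted for EC50 and efficacy. HEK 293 TR-UAS-bla cells in 2% charcoal/dextran FBS medium were exposed 18 h at 37 C.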

The nature of test [9]: qHTS assay for small molecule antagonists of retinoid X receptor alpha signaling (AID 588546; active = well fitted inhibition curve with a large enough effect in the signal ratio, with a control signal flat, not every such curve was filed as active; the % refers to the signal ratio;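 note: cells stimulated with 9-cis-retinoic acid as agonist; % is set by controls: 0 for no effect and ±100 for the full control effect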). Conditions: HEK293T RXRa-UAS-bla, beta-lactamase ratio, antagonist mode; measured here: W530 green channel, cytotoxicity proxy. The method, boiled down: (§2)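 Beta-lactamase reporter inhibition, read as CCF4 fluorescence ratio (ex 405, em 460/530 nm) after 2 h at RT. HEK293T UAS-bla cells, 2500/well, were stimulated with 9-cis-RA at 500 or 100 nM final alongside test compound for 18 h at 37 C.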

Test [10] concerns the target Retinoic acid receptor RXR-alpha (Homo sapiens) (UniProt P19793). The test is described as above. Conditions: HEK293T RXRa-UAS-bla, beta-lactamase ratio, antagonist mode. The method, boiled down: as §2
Test [11] deals with Thyroid hormone receptor beta (Homo sapiens) (UniProt P10828). In words: qHTS assay for small molecule antagonists of thyroid hormone receptor beta signaling (AID 588547; active = well fitted inhibition curve with a large enough effect in the signal ratio, with a control signal flat, not every such curve was filed as active; the % refers to the signal ratio;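 note: cells stimulated with 0.4 nM T3 agonist during compound exposure; series mostly up to about 77 µM; % is set by controls: 0 for no effect and ±100 for the full control effect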). As to conditions: TR-UAS-bla HEK293, beta-lactamase ratio, antagonist mode, 18 h. The procedure, abridged: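 TR-UAS-bla GripTite HEK293 cells in 2% charcoal/dextran FBS medium were preincubated 4 h at 37 C, given compound (0.59 nM to 92 uM) plus 0.4 nM T3 (final) for 18 h, then CCF4 for 2 h at RT; Hill fit gave IC50.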

Test [12] in a line: qHTS assay for small molecule activators of the p53 signaling pathway (AID 651743; active = well fitted activation curve with a large enough effect in the signal ratio, not every such curve was filed as active; the % refers to the signal ratio; note: potency is the fitted concentration of half-maximal effect; for activation: series mostly up to about 92 µM; % of control where 0% means no effect). As to conditions: HCT-116 p53RE-bla, beta-lactamase FRET ratio, 16 h; activation: stronger effect = higher value. The method, boiled down: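 p53RE-bla HCT-116 cells with a stably integrated beta-lactamase reporter under p53 response elements were plated, rested 5 hours at 37 C/5% CO2, then exposed to compounds in DMSO for 16 hours at 37 C. LiveBLAzer B/G FRET substrate was read after 2 hours at room temperature.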

A short description of test [13]: qHTS assay for small molecule activators of the nuclear factor-kappa B (NF-kB) signaling pathway (AID 651749; active = well fitted activation curve with a large enough effect in the signal ratio; the % refers to the signal ratio; note: series mostly up to about 77 µM; % of control where 0% means no effect). As to conditions: NF-kB-bla ME-180 cells, beta-lactamase FRET ratio, 16 h; activation: stronger effect = higher value. The method, boiled down:
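ME-180 cells stably carrying a beta-lactamase reporter under an NF-kB response element were exposed to compound or DMSO vehicle for 16 hr at 37C, 5% CO2. Pathway activation was read by FRET, since reporter expression disrupts FRET.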

Test [14] can be described thus: qHTS assay for small molecule agonists of the antioxidant response element (ARE) signaling pathway measured by Nrf2-dependant transcriptional activity - cell viability counter screen (AID 720653; active = well fitted curve in the direction sought with a large enough effect in the repeat runs; an effect the other way counts as inactive or inconclusive; note: % is set by controls: 0 for no effect and ±100 for the full control effect). Conditions: ARE-bla HepG2 viability, CellTiter-Glo ATP luminescence, 16 h; max response: stronger effect = lower value. The procedure, abridged: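 ARE-bla HepG2 cells (2,000/well) rested 5 hrs at 37C/5% CO2, then exposed to compounds in DMSO for 16 hrs. Viability was read in the same wells as intracellular ATP by luminescence, 30 min at room temperature after reagent addition.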

A short description of test [15]: qHTS assay for cell viability of HEK293 cells (AID 743288; active = well fitted curve in the direction sought with a large enough effect; an effect the other way counts as inactive or inconclusive; note: % is set by controls: 0 for no effect and ±100 for the full control effect; nearly all actives have a fitted effect of over 50% in size). As to conditions: ATP luminescence (CellTiter-Glo), 18 h; max response: stronger effect = lower value. The procedure, abridged: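 Environmental chemicals tested in qHTS format against parental HEK293 cells; 18 h treatment, 37 C; read-out ATP luminescence (CellTiter-Glo), 30 min RT development.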
Test [16] in a line: qHTS assay for cell viability of the p53RE-bla HCT-116 cell line (AID 743292; active = well fitted curve in the direction sought with a large enough effect; an effect the other way counts as inactive or inconclusive; note: % is set by controls: 0 for no effect and ±100 for the full control effect; nearly all actives have a fitted effect of over 55% in size). The method, boiled down:
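Intracellular ATP of p53RE-bla HCT-116 cells measured by luciferase luminescence following 16 h compound incubation at 37 C; DMSO-only wells served as vehicle controls.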

Test [17] in a line: qHTS assay for environmental chemicals that activate the Aryl hydrocarbon Receptor (AhR) signaling pathway (AID 651777; active = well fitted curve in the direction sought with a large enough effect; an effect the other way counts as inactive or inconclusive; note: nearly all actives have a fitted effect of over 15% in size; note: potency is the fitted concentration of half-maximal effect; for activation: % of control where 0% means no effect). Conditions: 1A2-DRE human hepatoma cells, luciferase, 24 h; activation: stronger effect = higher value. The method, boiled down:
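Measured luciferase activity, read 30 min after One-Glo addition at room temperature, from human hepatoma cells bearing a dioxin response element–CYP1A2 promoter reporter and exposed to compound for 24 hr at 37 C.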

In test [18] the target is Peroxisome proliferator-activated receptor alpha (Homo sapiens) (UniProt Q07869). The experiment in a line: qHTS assay for small molecule agonists of the peroxisome proliferator-activated receptor alpha (PPARalpha) signaling pathway (AID 651778; active = well fitted curve in the direction sought with a large enough effect; an effect the other way counts as inactive or inconclusive; note: potency is the fitted concentration of half-maximal effect; for max response: % of control where 0% means no effect). As to conditions: PathHunter PPARalpha complementation, chemiluminescence, 6 h; max response: stronger effect = higher value. The method, boiled down: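 Cells plated at 2,000/well and held overnight at 37 C, 5% CO2, then compound added by pin tool for 6 hr; after PathHunter detection reagent and 60 min at room temperature, chemiluminescence from enzyme complementation was read.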

Test [19] can be described thus: qHTS assay for small molecule agonists of the antioxidant response element (ARE) signaling pathway measured by Nrf2-dependant transcriptional activity (AID 720636; active = well fitted curve in the direction sought with a large enough effect in the repeat runs; an effect the other way counts as inactive or inconclusive;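 note: HepG2 cells with an ARE-driven luciferase reporter; % of control where 0% means no effect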). The procedure, abridged:
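In HepG2 cells engineered with an Nrf2-responsive luciferase gene, ARE induction was quantified as luminescence after 16 hr compound treatment at 37 C.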

In test [20] the target is Nuclear receptor subfamily 1 group I member 2 (Rattus norvegicus) (UniProt Q9R1A7). The experiment in a line: qHTS assay for small molecule activators of the rat pregnane X receptor (rPXR) signaling pathway (AID 651751; call rule not given here; note: 0% is about no effect). As to conditions: rPXR reporter cells, luciferase (One-Glo), 24 h.

Each structure is given as a SMILES string. Inconclusive results are not listed. The source made the active and inactive calls. Unless noted, calls come from the whole dose curve.

Sequence of Peroxisome proliferator-activated receptor alpha (Homo sapiens) (Q07869 whole entry, looked up): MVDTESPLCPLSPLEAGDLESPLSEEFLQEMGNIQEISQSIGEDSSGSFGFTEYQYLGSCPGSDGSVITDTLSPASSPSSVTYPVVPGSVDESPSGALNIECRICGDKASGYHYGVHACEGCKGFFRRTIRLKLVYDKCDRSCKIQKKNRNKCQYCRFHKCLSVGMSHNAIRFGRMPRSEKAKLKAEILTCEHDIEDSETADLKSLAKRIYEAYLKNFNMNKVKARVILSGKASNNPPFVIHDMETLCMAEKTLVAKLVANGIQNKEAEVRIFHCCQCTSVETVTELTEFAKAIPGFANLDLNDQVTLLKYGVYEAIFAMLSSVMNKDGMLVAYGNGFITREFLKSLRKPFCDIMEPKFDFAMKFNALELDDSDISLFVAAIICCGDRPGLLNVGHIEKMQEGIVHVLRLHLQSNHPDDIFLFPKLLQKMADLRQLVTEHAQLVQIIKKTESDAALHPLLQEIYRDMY
Sequence of Glucocorticoid receptor (Homo sapiens) (P04150 whole entry, looked up): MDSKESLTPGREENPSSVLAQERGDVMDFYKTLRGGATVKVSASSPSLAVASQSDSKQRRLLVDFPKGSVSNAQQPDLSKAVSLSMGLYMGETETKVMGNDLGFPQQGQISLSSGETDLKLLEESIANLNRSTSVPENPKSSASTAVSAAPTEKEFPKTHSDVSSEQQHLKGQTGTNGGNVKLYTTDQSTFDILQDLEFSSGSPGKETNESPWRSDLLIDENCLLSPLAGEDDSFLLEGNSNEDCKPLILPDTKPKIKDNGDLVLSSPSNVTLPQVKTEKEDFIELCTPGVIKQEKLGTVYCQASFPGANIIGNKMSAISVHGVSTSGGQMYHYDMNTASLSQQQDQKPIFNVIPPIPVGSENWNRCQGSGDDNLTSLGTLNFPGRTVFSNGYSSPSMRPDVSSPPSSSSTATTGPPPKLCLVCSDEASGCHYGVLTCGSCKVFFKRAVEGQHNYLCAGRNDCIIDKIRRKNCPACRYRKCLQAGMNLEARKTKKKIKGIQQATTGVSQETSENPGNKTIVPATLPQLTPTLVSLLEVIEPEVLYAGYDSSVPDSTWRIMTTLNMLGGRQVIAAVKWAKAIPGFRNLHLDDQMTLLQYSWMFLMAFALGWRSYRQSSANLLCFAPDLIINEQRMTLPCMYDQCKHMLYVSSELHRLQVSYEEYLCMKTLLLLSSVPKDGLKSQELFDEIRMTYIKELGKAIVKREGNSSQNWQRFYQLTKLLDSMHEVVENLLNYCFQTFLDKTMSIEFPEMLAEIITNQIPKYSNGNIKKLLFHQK
Sequence of Vitamin D3 receptor (Homo sapiens) (P11473 whole entry, looked up): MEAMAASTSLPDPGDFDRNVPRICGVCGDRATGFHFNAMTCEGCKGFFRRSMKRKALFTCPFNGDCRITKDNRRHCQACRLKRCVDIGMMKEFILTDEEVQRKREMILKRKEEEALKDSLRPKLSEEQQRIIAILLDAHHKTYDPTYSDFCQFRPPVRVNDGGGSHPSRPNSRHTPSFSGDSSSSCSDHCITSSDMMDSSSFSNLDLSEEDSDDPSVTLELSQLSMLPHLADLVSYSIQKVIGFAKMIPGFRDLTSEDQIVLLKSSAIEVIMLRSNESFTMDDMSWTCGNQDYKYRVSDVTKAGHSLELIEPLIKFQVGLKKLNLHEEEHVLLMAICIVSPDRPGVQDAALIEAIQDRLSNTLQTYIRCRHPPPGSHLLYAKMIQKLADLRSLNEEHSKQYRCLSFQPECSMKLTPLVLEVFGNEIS
Sequence of Retinoic acid receptor RXR-alpha (Homo sapiens) (P19793 whole entry, looked up): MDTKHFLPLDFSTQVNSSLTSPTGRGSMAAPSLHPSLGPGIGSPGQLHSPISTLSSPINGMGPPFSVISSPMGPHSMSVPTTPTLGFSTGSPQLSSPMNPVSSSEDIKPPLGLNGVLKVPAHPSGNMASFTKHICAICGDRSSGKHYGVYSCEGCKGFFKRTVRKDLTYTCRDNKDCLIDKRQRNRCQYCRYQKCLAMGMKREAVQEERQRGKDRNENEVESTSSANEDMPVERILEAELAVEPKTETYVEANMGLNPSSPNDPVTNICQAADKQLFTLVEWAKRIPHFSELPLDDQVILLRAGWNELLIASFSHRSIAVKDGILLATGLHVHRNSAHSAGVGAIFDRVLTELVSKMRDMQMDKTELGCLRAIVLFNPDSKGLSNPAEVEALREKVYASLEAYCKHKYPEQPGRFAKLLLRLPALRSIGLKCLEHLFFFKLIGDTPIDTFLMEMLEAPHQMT
Sequence of Thyroid hormone receptor beta (Homo sapiens) (P10828 whole entry, looked up): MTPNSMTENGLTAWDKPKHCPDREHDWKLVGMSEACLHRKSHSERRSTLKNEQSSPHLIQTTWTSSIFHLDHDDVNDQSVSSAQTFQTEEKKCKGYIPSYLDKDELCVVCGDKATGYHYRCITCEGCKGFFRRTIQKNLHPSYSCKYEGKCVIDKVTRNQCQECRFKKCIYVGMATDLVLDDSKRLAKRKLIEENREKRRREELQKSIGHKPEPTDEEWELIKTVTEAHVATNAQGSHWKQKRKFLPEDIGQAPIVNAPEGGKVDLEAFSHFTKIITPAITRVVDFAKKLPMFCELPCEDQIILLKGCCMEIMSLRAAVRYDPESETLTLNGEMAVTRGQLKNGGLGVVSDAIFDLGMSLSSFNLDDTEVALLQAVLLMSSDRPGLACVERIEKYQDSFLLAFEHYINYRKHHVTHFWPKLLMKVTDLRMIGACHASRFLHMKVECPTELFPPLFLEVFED
Sequence of Peroxisome proliferator-activated receptor delta (Homo sapiens) (Q03181 whole entry, looked up): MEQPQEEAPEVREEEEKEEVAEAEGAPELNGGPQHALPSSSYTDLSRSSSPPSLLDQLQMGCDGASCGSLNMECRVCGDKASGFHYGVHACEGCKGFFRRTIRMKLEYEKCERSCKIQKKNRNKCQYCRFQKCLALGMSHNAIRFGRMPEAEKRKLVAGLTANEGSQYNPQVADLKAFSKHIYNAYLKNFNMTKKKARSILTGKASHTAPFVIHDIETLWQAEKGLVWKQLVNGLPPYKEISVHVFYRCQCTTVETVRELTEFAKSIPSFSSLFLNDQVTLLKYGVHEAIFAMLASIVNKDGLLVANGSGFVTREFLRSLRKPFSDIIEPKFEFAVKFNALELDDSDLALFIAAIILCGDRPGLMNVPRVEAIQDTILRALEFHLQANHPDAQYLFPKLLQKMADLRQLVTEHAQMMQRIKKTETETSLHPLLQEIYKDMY
Sequence of Nuclear receptor subfamily 1 group I member 2 (Rattus norvegicus) (Q9R1A7 whole entry, looked up): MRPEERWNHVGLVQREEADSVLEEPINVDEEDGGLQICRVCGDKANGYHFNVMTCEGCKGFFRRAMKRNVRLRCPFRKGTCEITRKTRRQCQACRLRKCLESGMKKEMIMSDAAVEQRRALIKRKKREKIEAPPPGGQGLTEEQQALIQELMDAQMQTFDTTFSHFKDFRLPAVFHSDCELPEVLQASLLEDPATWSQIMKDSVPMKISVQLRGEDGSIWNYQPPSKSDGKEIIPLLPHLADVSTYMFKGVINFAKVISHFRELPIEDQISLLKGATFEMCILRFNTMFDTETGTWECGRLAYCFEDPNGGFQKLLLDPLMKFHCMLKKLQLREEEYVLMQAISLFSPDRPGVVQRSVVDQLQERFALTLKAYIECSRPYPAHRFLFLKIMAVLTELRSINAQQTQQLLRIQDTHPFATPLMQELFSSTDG
Sequence of Estrogen receptor (Homo sapiens) (P03372 whole entry, looked up): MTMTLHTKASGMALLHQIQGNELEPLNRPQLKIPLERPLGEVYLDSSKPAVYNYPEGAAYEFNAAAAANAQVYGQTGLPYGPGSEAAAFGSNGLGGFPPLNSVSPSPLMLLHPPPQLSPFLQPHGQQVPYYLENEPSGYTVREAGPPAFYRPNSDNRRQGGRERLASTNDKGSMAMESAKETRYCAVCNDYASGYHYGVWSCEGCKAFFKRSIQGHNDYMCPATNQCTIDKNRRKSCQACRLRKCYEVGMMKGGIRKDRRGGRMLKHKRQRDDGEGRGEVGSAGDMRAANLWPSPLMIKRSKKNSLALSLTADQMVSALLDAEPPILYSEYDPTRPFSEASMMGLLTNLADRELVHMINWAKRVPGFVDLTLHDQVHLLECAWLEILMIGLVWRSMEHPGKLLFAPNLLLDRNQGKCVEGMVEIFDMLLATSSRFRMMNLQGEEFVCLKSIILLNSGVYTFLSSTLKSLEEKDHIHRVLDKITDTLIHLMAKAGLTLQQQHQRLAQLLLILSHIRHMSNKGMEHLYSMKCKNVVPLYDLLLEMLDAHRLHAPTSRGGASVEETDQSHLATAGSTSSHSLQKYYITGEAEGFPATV

On to `ClC1=C(Cl)C2(Cl)C3C4OC4C(Cl)C3C1(Cl)C2(Cl)Cl` (configuration not stated), for which the Potency entry in test [1], in test [2], in test [5], in test [6], in test [7] and in test [8] was “inactive” each time. Besides, in [16], the Potency entry was “inactive”. The outcome in test [3] was inactive. The max response in test [4] is -5.72%; in test [9], -11.3%; in [10] it was -6.75% (inactive); in test [14], 0.273% (inactive); in test [15], -17.2% (inactive). The activity change % (negative = inhibition) in [11] is 16.3% (inactive). The activation in test [12] was -0.997% (inactive); in test [13], 4.48% (inactive).

Regarding `N#Cc1cc(I)c(O)c(I)c1`, in test [3], the call was inactive. The max response is 43.3% in [4]; 0.0011% in [9]; -13.5% (inactive) in test [10]; -6.44% (inactive) in test [14]; -4.72% (inactive) in [15]; -7.71% (inactive) in [20]. Besides, the Potency entry in test [5], in [6], in test [7], in test [8], in [19] and in [16] was “inactive” each time. In addition, the results for the Potency in test [12] and in test [18] were 44.7 µM (active) and 15.8 µM (active), respectively. Further, the activation in test [13] was 1.07% (inactive); in test [17], -1.69% (inactive).

On to `CON(C)C(=O)Nc1ccc(Cl)c(Cl)c1`, for which the Potency entry in [1], in [2], in test [6], in test [7], in test [8] and in [16] was “inactive” throughout. Moreover, the call in test [3] was inactive. Also, the max response was -15.9% in test [9], -0.419% (inactive) in [10], -1.01% (inactive) in test [18] and -26.6% (inactive) in test [14]. Further, the activation is 0.565% (inactive) in test [12] and -2.01% (inactive) in test [13]. The Potency in [17] was 35.5 µM (active).

`COc1cc(OC)nc(NC(=O)NS(=O)(=O)c2cc(NC=O)ccc2C(=O)N(C)C)n1`: the Potency entry in test [2], in test [5], in test [6], in [7], in test [8] and in [19] was “inactive” each time. For the same molecule, the molecule was classed as inactive in [3]. The max response in [4] is -27.4%; in test [9], -2.91%; in [10], 14.5% (inactive); in test [18], -4.09% (inactive); in test [14], 11% (inactive); in test [15], -24.7% (inactive). The max response in [20] was -9.56% (inactive). For the same molecule, the activity change % (negative = inhibition) in [11] was -8.65% (inactive). The activation is -3.45% (inactive) in [12], 1.99% (inactive) in test [13] and -3.78% (inactive) in [17].

For `Cc1nn(-c2cc(NS(C)(=O)=O)c(Cl)cc2Cl)c(=O)n1C(F)F`, the call in [3] was inactive. Also, the max response is -1.23% in test [4]; -3.07% in [9]; -28.1% (inactive) in [10]; -0.197% (inactive) in test [18]; 1.41% (inactive) in test [14]; -6.27% (inactive) in test [15]. For the same molecule, the max response in [20] is -0.675% (inactive). The Potency result in [5], in test [6], in test [7], in test [8], in test [19] and in [16] was “inactive” each time. Also, in test [11], the activity change % (negative = inhibition) is -13.9% (inactive). For the same molecule, the values for the activation in test [12] and in [17] were -4.43% (inactive) and -2.63% (inactive), respectively.
